# Test results: PubChem BioAssay (Tox21)
# Unmarked numbers belong to inactive results. Active and inactive are the calls of the source. Calls follow the shape of the dose curve; as a rule, active = well fitted curve in the direction sought with a large enough effect in the repeat runs; inconclusive = weak or mixed curves; inactive = flat fitted curve, though single readings scatter.
# Test: qHTS assay to test for compound auto fluorescence at 590 nm (red) in HepG2 cell free culture (AID 720684)
# Conditions: cell-free medium autofluorescence, red 540/590 nm; series mostly up to 46 µM; fluorescence, % of Rose Bengal: at the top concentration
# From the text: U.S. Tox21 Program National Center for Advancing Translational Sciences [NCATS] NIH Chemical Genomics Center [NCGC] U.S. Environmental Protection Agency [EPA] National Institutes of Environmental Health Sciences [NIEHS] National Toxicology Program [NTP] U.S. Food and Drug Administration [FDA] Tox21 Assay Overview: Compound auto fluorescence often interferes with screening of the compound library against various biological targets and signaling pathways. Some of these compounds may have fluorophoric properties. Such properties may interfere with the assay outputs resulting in false positives and/or negatives. To decrease such complications and ensure the compound activities are relevant in terms of biological response, the Tox21 10K compound library was screened for auto fluorescence. From the fluorophores used as reporter signals in our screening assays, the auto fluorescence equivalencies of compounds against three fluorophores have been evaluated: Triamterene, Fluorescein and Rose Bengal sodium for blue, green and red fluorescence, respectively. The fluorescence intensities were measured using Excitation/Emission wavelengths at 405/460nm, 485/535nm and 540/590nm for blue, green and red labels, respectively. This assay includes the red fluorescence data.
# Tox21 Assay Protocol Summary: 5 uL of culture medium (MEM containing 10% FBS) per well was dispensed into black wall/clear bottom 1536-well plates using a Multidrop Combi Dispenser (ThermoFisher Scientific, Waltham, MA). After 23 nL compound or DMSO vehicle was transferred into assay plate by a pintool work station (Kalypsys, San Diego, CA), fluorescence intensities in the assay plates were measured by an Envision (PerkinElmer, Shelton, CT) plate reader using three labels for measuring blue, green and red fluorescence at […] 460, 535 and 590nm respectively.
# % is scaled to controls: 0 for no effect and ±100 for the full control effect.
SMILES,"fluorescence, % of Rose Bengal",outcome
CN(C)CCCCCCN(C)C (tested in a mixture with another compound),-0.018%,–
[S]=[Sb](=[S])[S][Sb](=[S])=[S],0.0889%,–
C[C@@H](Cc1ccccc1)N(C)C,0.0465%,–
CC(=O)OC1CN2CCC1CC2 (stereo not given),0.0166%,–
CC(=O)Oc1ccc2c3c1O[C@H]1[C@@H](OC(C)=O)C=C[C@H]4[C@@H](C2)N(C)CC[C@@]341,–,inactive
CC(=O)[C@@]1(O)CC[C@H]2[C@@H]3CCC4=CC(=O)CC[C@]4(C)C3(F)[C@@H](O)C[C@@]21C (stereo not given in full),0.14%,–
C[C@H]1CC[C@]2(NC1)O[C@H]1C[C@H]3[C@@H]4CC[C@H]5C[C@@H](O)CC[C@]5(C)[C@H]4CC[C@]3(C)[C@H]1[C@@H]2C,0.145%,–
CC1(C)[C@H](C=C(Cl)Cl)[C@H]1C(=O)OCc1c(F)c(F)cc(F)c1F,-0.145%,–
Cc1nnc2n1-c1ccc(Cl)cc1C(c1ccccc1Cl)=NC2,-0.309%,–
CC[N+](C)(CC)CCOC(=O)C(O)(c1ccccc1)c1ccccc1,-0.281%,–
O=c1c2ccccc2[se]n1-c1ccccc1,-0.0017%,–
C[C@]12CC[C@H](OS(=O)(=O)O)CC1=CC[C@@H]1[C@@H]2CC[C@]2(C)C(=O)CC[C@@H]12,0.0824%,–
CCOc1ccc2c3c1O[C@H]1[C@@H](O)C=C[C@H]4[C@@H](C2)N(C)CC[C@@]341,-0.0798%,–
Oc1cccc[c]1[Hg][Cl],0.0429%,–
Oc1cc[c]([Hg][Cl])cc1,–,inactive
O=S(=O)(O)c1cc(O)ccc1O,–,inactive
CC(=O)[C@H]1CC[C@H]2[C@@H]3CC[C@@H]4C[C@H](O)CC[C@]4(C)[C@H]3CC[C@]12C,0.0354%,–
O=c1ccc2cc(O[C@@H]3O[C@H](CO)[C@@H](O)[C@H](O)[C@H]3O)c(O)cc2o1,0.0101% [at 18.6 µM],–
C[C@]12CCC(=O)C=C1C=C[C@@H]1[C@@H]2CC[C@@]2(C)[C@H]1CC[C@@]2(O)CCC(=O)O,0.398% [at 18.6 µM],–
O[C@H]1[C@H]2[C@H](O)CCCN2C[C@H]1O,0.0387%,–

SMILES,"fluorescence, % of Rose Bengal",outcome
CN1c2ccccc2C(NCCCCCCC(=O)O)c2ccc(Cl)cc2S1(=O)=O (stereo not given),-0.0003%,–
C[C@]12C=CC(=O)C=C1CC[C@@H]1[C@@H]2CC[C@]2(C)OC(=O)CC[C@@H]12,0.0351%,–
Clc1ccc(C(Cn2ccnc2)OCc2csc3c(Cl)cccc23)c(Cl)c1 (stereo not given),-0.136% [at 18.6 µM],–
F/C(COc1ccc2c(c1)[nH]c1ccccc12)=C1/CN2CCC1CC2,0.0054%,–
Cc1nnc2n1-c1sc(Br)cc1C(c1ccccc1Cl)=NC2,-0.0326%,–
CN1CC[C@@]23CCCC[C@@H]2[C@@H]1Cc1ccc(O)cc13,-0.0994%,–
CC(C)(O)[C@@H]1[C@H]2OC(=O)[C@@H]1[C@]1(O)C[C@H]3O[C@]34C(=O)O[C@H]2[C@]14C,–,inactive
COc1ccc(C(c2ccc(OC)cc2)C(Cl)(Cl)Cl)cc1,0.55% [at 91.3 µM],–
Clc1ccc2c(c1)C(c1ccccc1)=NCc1nncn1-2,-0.0264%,–
CCCC(C)(COC(N)=O)COC(=O)NC1CC1 (stereo not given),-0.152%,–
Cc1cc(C)cc(C(=O)OC2C[C@H]3CC[C@@H](C2)N3C)c1 (stereo not given in full),0.0015%,–
COc1ccc2c3c1O[C@H]1C(=O)CC[C@H]4[C@@H](C2)N(C)CC[C@]314,0.003%,–
Oc1ccc2c3c1O[C@H]1[C@@H](O)C=C[C@H]4[C@H](C2)NCC[C@@]341,-0.201%,–
O.O.O.O=C([O-])C(O)C(O)C(=O)[O-].O=C([O-])C(O)C(O)C(=O)[O-].[K+].[K+].[Sb].[Sb] (stereo not given),-0.22%,–
CCC1(c2ccccc2)C(=O)NC(=O)N(C(=O)c2ccccc2)C1=O (stereo not given),0.0657%,–
CCCCCc1cc(O)c2c(c1)OC(C)(C)[C@@H]1CCC(C)=C[C@@H]21,0.11%,–
CN[C@@H]1C[C@@H](c2ccc(Cl)c(Cl)c2)c2ccccc21,0.0772%,–
C[C@@H]1[C@H](O)[C@@H](C)/C=C/C=C/CC/C=C/C=C/C=C/C=C/[C@H](O[C@H]2O[C@@H](C)[C@H](O)[C@@H](N)[C@H]2O)CC2O[C@](O)(C[C@@H](O)[C@H](O)CC[C@@H](O)C[C@@H](O)C[C@@H](O)CC(=O)O[C@H]1C)C[C@H](O)[C@H]2C(=O)O,-0.346%,–
O=C1C[C@@H]2OCC=C3CN4CC[C@]56c7ccccc7N1[C@H]5[C@H]2[C@H]3C[C@H]46 (tested in a mixture with another compound),–,inactive
C[C@]12CC[C@H]3[C@@H](CCC4=C(O)C(=O)CC[C@@H]43)[C@@H]1CC[C@@H]2OC(=O)CCC1CCCC1,-0.168%,–
